Source: PubChem BioAssay (Tox21)
“And” between values parts separate entries of the source, which are not always exact repeats. Equal entries are not always repeated. Records with an inconclusive call do not appear. The source made the active and inactive calls. Unless noted, the call rests on the fitted dose curve; in most records, active means well fitted curve in the direction sought with a large enough effect in the repeat runs; inconclusive means weak or mixed curves; inactive means no such curve, though single readings can be large; an effect the other way counts as inactive or inconclusive.

What was measured:
[1] = Caspase-3/7 induction in HepG2 cells by small molecules, qHTS assay (AID 1346978); further: nearly all actives have a fitted effect of over 15% in size
Method in brief: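 Wild-type HepG2 cells, 2,000/well, settled 5 hr at 37 C and 5% CO2, then compound-treated for 17 hr; caspase-3/7 activity read by luminescent Caspase-Glo 3/7 after 30 min at room temperature.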

[2] = Caspase-3/7 induction in CHO-K1 cells by small molecules, qHTS cell viability counter screen (AID 1346979); further: nearly all actives have a fitted effect of over 35% in size; further: potency means the concentration at half of the fitted maximal effect
Method in brief: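 Viability readout by fluorescence (CellTiter-Fluor) on wild-type CHO-K1 cells exposed for 16hr at 37C and 5% CO2 to compounds delivered in DMSO; reagent incubated 1hr before reading.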

[3] = Caspase-3/7 induction in CHO-K1 cells by small molecules, qHTS assay (AID 1346980); further: nearly all actives have a fitted effect of over 15% in size
Method in brief: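 Wild-type CHO-K1 cells exposed to compounds for 17hr at 37 C, 5% CO2. Caspase-3/7 activity then measured by Caspase-Glo 3/7 luminescence after 30min at room temperature.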

[4] = Caspase-3/7 induction in HepG2 cells by small molecules, qHTS cell viability counter screen (AID 1346981); further: nearly all actives have a fitted effect of over 30% in size; further: potency means the concentration at half of the fitted maximal effect; on activity change, negative = cytotoxicity: series mostly up to about 92 µM
Method in brief: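 Wild-type HepG2 cells (2,000/well) were allowed to settle for 5 hr at 37 C, 5% CO2, then dosed with compounds in DMSO by pin transfer. After 16 hr at 37 C, CellTiter-Fluor was added and fluorescence read 1 hr later.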

[5] = target: Acetylcholinesterase (Homo sapiens) (UniProt P22303); assay: Acetylcholinesterase (AChE) small molecule antagonists: colormetric cell-based qHTS assay (AID 1347395; calls by dose curve; further: nearly all actives have a fitted effect of over 30% in size; further: potency means the concentration at half of the fitted maximal effect)
Method in brief: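 Homogeneous whole-cell format. SH-SY5Y cells seeded overnight, dosed with compound (30 min, 37 C, 5% CO2), then given DTNB/acetylthiocholine cocktail for 90 min at 37 C; colorimetric signal.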

[6] = target: Acetylcholinesterase (Homo sapiens) (UniProt P22303); assay: Acetylcholinesterase (AChE) small molecule antagonists: fluorescence cell-based qHTS assay (AID 1347398; calls by dose curve; further: nearly all actives have a fitted effect of over 50% in size; further: potency means the concentration at half of the fitted maximal effect); details: Potency: AChE activity; outcome: AChE activity
Method in brief: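 Endogenous acetylcholinesterase of SH-SY5Y neuroblastoma cells is measured in situ. After overnight attachment and 30 min compound exposure, cells receive acetylthiocholine and Thiolite Green; fluorescence is read after 40 min at room temperature.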

[7] = target: Acetylcholinesterase (Homo sapiens) (UniProt P22303); assay: Acetylcholinesterase (AChE) small molecule antagonists: enzyme-based qHTS assay with human liver microsomes (AID 1347399; calls by dose curve; further: nearly all actives have a fitted effect of over 60% in size; further: potency means the concentration at half of the fitted maximal effect); details: Potency: qHTS inhibition; outcome: qHTS inhibition
Method in brief: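 Recombinant human AChE (50 mU/mL in the enzyme mix) and human liver microsomes (0.25 mg/mL final) were preincubated with compound and NADPH (0.25 mg/mL final) for 30 min at 37 C. Acetylthiocholine/DTNB was then added; thiocholine was read colorimetrically after 10 min at room temperature.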

[8] = target: Cytochrome P450 2D6 (Homo sapiens) (UniProt P10635); assay: Cytochrome P450 Family 2 Subfamily D Member 6 (CYP2D6) small molecule antagonists: luciferase reporter qHTS assay (AID 1671196); further: nearly all actives have a fitted effect of over 50% in size; further: potency means the concentration at half of the fitted maximal effect; on activity change, negative = inhibition: series mostly up to about 120 µM
Method in brief: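 CYP2D6 enzyme–substrate mix was held with compound for 10 min at room temperature, then NADPH regeneration solution was added and the reaction ran 1 h at room temperature. Luciferin product was detected by luminescence after 20 min with detection reagent.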

[9] = target: Cytochrome P450 2C19 (Homo sapiens) (UniProt P33261); assay: Cytochrome P450 Family 2 Subfamily C Member 19 (CYP2C19) small molecule antagonists: luciferase reporter qHTS assay (AID 1671197); further: nearly all actives have a fitted effect of over 65% in size; further: potency means the concentration at half of the fitted maximal effect; on activity change, negative = inhibition: series mostly up to about 120 µM
Method in brief: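 P450-Glo CYP2C19 screening system; proluciferin substrate; DMSO compound stocks; 10 min RT preincubation; NADPH regeneration, 1 h at 37C; luciferin detection reagent, 20 min RT; luminescence as RLU.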

[10] = target: Cytochrome P450 1A2 (Homo sapiens) (UniProt P05177); assay: Cytochrome P450 Family 1 Subfamily A Member 2 (CYP1A2) small molecule antagonists: luciferase reporter qHTS assay (AID 1671199); further: nearly all actives have a fitted effect of over 50% in size; further: potency means the concentration at half of the fitted maximal effect; on activity change, negative = inhibition: series mostly up to about 120 µM
Method in brief: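 Human CYP1A2 activity measured with a P450-Glo proluciferin substrate; compounds in DMSO preincubated 10 min at room temperature with enzyme-substrate mix, then NADPH regeneration system added for 1 h. Luciferin detection reagent, 20 min, luminescence read.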

[11] = target: Voltage-gated inwardly rectifying potassium channel KCNH2 (Homo sapiens) (UniProt Q12809); assay: Human Ether-a-go-go-Related Gene (hERG) channel small molecule antagonists: fluorescence cell-based qHTS assay (AID 1671200); further: nearly all actives have a fitted effect of over 50% in size; further: potency means the concentration at half of the fitted maximal effect;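 on activity change, negative = inhibition: hERG-expressing U2OS cells given a thallium stimulus after FluxOR II dye loading; series mostly up to about 77 µM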
Method in brief: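 Thallium served as the potassium surrogate; its influx into dye-loaded U2OS cells carrying the channel was measured by fluorescence over 2 min.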

[12] = target: Cytochrome P450 3A4 (Homo sapiens) (UniProt P08684); assay: Cytochrome P450 Family 3 Subfamily A Member 4 (CYP3A4) small molecule antagonists: luciferase reporter qHTS assay (AID 1671201); further: nearly all actives have a fitted effect of over 50% in size; further: potency means the concentration at half of the fitted maximal effect; on activity change, negative = inhibition: series mostly up to about 120 µM
Method in brief: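 Relative luminescence units after 20 min with luciferin detection reagent served as read-out. Beforehand, CYP3A4 turned over a proluciferin substrate for 1 h at room temperature with NADPH regeneration, following 10 min compound preincubation.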

[13] = target: Nuclear receptor subfamily 1 group I member 2 (Homo sapiens) (UniProt O75469); assay: Human pregnane X receptor (PXR) small molecule agonists, qHTS assay (AID 1346982); further: nearly all actives have a fitted effect of over 35% in size
Method in brief: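 PXR-Luc HepG2 cells (CYP3A4 promoter-driven luciferase) were seeded in medium with 5% charcoal-stripped FBS, left 5 hr at 37 C, then exposed to compounds in DMSO for 24 hr. Luminescence was read after ONE-Glo addition.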

[14] = target: Acetylcholinesterase (Homo sapiens) (UniProt P22303); assay: Acetylcholinesterase (AChE) small molecule antagonists: enzyme-based qHTS assay (AID 1347397; calls by dose curve; further: nearly all actives have a fitted effect of over 55% in size); details: Potency: AChE enzyme activity inhibition; outcome: AChE enzyme activity inhibition
Method in brief: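 Enzyme inhibition was scored from DTNB-detected thiocholine formed by recombinant human AChE acting on acetylthiocholine. The 30 min compound preincubation and 10 min substrate reaction were both run at room temperature, with DMSO as vehicle control.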

[15] = target: Cytochrome P450 2C9 (Homo sapiens) (UniProt P11712); assay: Cytochrome P450 Family 2 Subfamily C Member 9 (CYP2C9) small molecule antagonists: luciferase reporter qHTS assay (AID 1671198); further: nearly all actives have a fitted effect of over 50% in size; further: potency means the concentration at half of the fitted maximal effect; on activity change, negative = inhibition: series mostly up to about 120 µM
Method in brief: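 P450-Glo proluciferin substrate with CYP2C9 enzyme; 10 min RT preincubation, then NADPH regeneration 1 h at 37C; luciferin detection reagent 20 min RT, luminescence in relative luminescence units.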
On the % scale 0 is the no-effect control and ±100 the full control effect.

Voltage-gated inwardly rectifying potassium channel KCNH2 (Homo sapiens), sequence (Q12809 whole entry, looked up): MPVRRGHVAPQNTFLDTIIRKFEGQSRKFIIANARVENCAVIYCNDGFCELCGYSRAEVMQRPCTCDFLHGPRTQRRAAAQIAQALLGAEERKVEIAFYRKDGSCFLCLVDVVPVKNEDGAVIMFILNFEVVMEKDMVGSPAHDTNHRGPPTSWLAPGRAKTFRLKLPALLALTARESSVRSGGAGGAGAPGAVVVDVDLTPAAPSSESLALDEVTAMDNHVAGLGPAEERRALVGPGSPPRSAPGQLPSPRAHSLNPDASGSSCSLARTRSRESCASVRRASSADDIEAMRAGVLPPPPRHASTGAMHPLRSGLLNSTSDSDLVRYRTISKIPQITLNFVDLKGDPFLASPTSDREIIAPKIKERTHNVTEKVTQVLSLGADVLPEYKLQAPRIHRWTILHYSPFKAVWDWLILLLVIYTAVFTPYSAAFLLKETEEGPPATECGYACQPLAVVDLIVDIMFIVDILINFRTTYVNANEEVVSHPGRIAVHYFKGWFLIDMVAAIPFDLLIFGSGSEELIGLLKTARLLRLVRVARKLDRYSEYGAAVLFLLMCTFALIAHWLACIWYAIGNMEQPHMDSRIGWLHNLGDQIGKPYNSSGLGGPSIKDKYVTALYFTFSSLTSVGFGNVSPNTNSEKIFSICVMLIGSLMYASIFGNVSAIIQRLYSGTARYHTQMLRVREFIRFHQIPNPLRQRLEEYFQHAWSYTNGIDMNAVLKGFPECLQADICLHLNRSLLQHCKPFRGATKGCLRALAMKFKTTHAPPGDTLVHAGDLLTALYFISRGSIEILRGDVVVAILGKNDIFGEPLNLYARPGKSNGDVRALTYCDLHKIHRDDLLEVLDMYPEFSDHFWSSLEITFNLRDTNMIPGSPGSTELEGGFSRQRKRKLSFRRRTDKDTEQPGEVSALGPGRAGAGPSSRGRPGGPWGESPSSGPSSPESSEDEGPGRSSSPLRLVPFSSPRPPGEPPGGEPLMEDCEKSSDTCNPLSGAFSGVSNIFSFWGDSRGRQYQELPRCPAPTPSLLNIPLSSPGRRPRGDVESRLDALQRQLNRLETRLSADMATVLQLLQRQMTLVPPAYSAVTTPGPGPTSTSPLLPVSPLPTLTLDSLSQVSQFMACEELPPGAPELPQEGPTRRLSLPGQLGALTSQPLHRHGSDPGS
Nuclear receptor subfamily 1 group I member 2 (Homo sapiens), sequence (O75469 whole entry, looked up): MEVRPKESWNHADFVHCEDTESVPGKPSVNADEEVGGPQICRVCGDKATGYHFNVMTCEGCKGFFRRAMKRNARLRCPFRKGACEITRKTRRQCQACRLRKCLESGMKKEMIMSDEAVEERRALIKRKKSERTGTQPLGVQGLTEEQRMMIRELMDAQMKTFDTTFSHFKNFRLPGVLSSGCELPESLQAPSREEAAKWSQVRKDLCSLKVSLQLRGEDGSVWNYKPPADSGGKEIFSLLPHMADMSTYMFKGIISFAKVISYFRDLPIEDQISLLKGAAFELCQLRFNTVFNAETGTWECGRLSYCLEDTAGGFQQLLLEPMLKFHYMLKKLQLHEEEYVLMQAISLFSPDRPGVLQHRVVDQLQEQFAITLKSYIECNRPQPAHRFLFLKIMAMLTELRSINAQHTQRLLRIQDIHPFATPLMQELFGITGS
Cytochrome P450 2C9 (Homo sapiens), sequence (P11712 whole entry, looked up): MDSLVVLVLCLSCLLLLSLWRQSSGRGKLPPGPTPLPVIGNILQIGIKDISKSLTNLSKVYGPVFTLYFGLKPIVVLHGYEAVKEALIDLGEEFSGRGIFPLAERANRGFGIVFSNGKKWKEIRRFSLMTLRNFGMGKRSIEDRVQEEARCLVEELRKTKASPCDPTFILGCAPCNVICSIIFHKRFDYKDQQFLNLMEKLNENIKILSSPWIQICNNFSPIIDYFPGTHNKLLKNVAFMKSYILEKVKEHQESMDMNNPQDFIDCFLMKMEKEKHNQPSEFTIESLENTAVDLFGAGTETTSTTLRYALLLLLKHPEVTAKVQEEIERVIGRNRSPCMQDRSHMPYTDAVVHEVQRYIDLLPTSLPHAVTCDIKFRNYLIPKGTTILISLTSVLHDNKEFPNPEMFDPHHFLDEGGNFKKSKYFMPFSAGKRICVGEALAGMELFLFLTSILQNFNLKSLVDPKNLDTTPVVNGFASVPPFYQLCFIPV
Cytochrome P450 2D6 (Homo sapiens), sequence (P10635 whole entry, looked up): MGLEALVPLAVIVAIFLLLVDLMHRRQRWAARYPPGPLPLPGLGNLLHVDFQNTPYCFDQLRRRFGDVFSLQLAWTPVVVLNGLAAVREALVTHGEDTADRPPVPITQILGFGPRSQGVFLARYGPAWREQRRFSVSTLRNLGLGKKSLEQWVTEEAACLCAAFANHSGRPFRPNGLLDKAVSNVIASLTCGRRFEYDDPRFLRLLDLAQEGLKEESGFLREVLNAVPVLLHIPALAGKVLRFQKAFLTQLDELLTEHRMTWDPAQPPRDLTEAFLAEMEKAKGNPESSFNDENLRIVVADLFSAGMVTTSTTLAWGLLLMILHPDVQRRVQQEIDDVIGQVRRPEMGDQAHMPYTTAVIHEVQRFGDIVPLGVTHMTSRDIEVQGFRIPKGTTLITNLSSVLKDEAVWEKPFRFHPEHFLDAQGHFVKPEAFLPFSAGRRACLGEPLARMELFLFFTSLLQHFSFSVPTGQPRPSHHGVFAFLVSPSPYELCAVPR
Cytochrome P450 3A4 (Homo sapiens), sequence (P08684 whole entry, looked up): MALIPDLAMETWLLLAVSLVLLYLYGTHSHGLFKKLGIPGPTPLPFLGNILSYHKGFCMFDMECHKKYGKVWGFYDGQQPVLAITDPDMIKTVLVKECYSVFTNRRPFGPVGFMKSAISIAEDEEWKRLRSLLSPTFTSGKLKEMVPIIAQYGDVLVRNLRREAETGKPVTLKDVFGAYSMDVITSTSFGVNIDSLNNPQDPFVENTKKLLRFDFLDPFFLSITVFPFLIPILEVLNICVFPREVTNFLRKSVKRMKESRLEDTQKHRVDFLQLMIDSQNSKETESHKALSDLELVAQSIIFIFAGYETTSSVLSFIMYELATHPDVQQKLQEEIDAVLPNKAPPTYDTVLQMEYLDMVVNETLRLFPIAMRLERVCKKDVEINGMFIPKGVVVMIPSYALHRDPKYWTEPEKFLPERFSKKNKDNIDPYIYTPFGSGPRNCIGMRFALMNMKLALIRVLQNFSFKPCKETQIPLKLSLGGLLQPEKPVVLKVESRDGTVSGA
Cytochrome P450 1A2 (Homo sapiens), sequence (P05177 whole entry, looked up): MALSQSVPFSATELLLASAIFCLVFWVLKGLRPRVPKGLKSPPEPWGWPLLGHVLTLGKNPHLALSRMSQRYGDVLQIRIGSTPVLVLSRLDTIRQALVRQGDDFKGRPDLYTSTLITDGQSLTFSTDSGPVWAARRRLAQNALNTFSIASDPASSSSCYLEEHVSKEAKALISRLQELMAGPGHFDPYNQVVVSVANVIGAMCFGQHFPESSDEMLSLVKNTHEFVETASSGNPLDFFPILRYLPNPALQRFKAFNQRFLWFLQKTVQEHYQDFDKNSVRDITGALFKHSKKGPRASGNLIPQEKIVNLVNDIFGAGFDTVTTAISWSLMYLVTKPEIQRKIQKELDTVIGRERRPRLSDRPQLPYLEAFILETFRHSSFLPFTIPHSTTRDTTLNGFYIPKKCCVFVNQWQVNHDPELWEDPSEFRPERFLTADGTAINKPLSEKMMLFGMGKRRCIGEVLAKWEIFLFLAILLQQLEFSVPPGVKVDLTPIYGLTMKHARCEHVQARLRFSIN
Cytochrome P450 2C19 (Homo sapiens), sequence (P33261 whole entry, looked up): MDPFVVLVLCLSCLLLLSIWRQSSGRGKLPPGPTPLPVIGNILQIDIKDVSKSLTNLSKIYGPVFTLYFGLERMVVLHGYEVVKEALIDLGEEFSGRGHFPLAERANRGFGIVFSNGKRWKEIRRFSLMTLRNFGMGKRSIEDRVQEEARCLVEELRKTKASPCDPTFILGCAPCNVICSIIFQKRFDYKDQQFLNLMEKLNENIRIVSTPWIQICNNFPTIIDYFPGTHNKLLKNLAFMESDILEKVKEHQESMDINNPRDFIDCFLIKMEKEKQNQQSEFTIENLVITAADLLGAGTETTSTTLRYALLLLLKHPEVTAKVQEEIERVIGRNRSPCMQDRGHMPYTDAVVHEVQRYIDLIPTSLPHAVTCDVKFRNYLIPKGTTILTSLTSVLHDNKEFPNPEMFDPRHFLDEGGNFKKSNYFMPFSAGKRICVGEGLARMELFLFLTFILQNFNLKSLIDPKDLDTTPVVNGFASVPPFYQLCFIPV
Acetylcholinesterase (Homo sapiens), sequence (P22303 whole entry, looked up): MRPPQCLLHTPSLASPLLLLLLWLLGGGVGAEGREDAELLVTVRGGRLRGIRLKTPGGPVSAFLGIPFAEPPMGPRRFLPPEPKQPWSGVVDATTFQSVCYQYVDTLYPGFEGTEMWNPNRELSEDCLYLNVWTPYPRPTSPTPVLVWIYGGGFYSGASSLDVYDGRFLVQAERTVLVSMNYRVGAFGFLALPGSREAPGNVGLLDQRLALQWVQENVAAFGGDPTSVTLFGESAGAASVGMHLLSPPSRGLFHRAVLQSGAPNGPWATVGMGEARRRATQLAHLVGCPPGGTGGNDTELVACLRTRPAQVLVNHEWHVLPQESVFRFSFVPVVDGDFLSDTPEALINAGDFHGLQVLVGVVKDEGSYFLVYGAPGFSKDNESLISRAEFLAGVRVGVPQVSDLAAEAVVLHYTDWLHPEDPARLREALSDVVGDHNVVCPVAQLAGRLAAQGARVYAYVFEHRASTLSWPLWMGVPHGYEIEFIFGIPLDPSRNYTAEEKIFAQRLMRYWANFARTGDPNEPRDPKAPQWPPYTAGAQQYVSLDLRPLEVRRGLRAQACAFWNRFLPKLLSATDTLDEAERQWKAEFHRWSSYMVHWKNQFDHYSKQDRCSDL

CCCCC1C(=O)NC(=O)N(C2CCCCC2)C1=O (configuration not stated)
inactive: Potency [1] | Potency [2] | Potency [3] | Potency [4] | Potency [5] | Potency [6] | Potency [7] | Potency [8] | Potency [10] | Potency [11] | Potency [12]
active: Potency [9] 27.5 µM

Nc1c(Br)cc(Br)c2c1C(=O)c1ccccc1C2=O
inactive: caspase-3/7 activation [3] 3.36% [at 19 µM] | activity change, negative = cytotoxicity [4] -8.94% [at 19 µM] | activation [13] 3.29% [at 19 µM] | activity, negative = inhibition [5] 1.8% [at 23.6 µM] | activity change, negative = inhibition [14] 0.0969% [at 23.6 µM] | activity change, negative = inhibition [6] 2.58% [at 23.8 µM] | activity change, negative = inhibition [7] 0.243% [at 23.6 µM] | activity change, negative = inhibition [8] 0.314% [at 23.6 µM] | activity change, negative = inhibition [9] -3.63% [at 23.6 µM] | activity change, negative = inhibition [15] -2.78% [at 23.6 µM] | activity change, negative = inhibition [11] -6.02% [at 15.8 µM] | activity change, negative = inhibition [12] 1.74% [at 23.6 µM]
active: Potency [2] 14.5 µM | Potency [10] 0.168 µM

O=C(O)COc1cc(Cl)c(Cl)cc1Cl
active: Potency [15] 63.4 µM and 39.9 µM
inactive: Potency [1] | Potency [2] | Potency [3] | Potency [4] | Potency [5] | Potency [14] | Potency [6] | Potency [7] | Potency [8] | Potency [9] | Potency [10] | Potency [11] | Potency [12]

CCCCCCCCCCCCN(C)C
inactive: Potency [1] | Potency [2] | Potency [3] | Potency [4] | Potency [5] | Potency [6] | Potency [7] | Potency [8] | Potency [15] | Potency [11] | Potency [12]
active: Potency [10] 35.6 µM

CC(C)(C)N(NC(=O)c1ccc(Cl)cc1)C(=O)c1ccccc1
inactive: Potency [3] | Potency [5] | Potency [14] | Potency [6] | Potency [7] | Potency [8] | Potency [11]
active: Potency [2] 12.1 µM | Potency [4] 12.1 µM | Potency [9] 4.45 µM | Potency [15] 11.2 µM | Potency [10] 39.7 µM | Potency [12] 7.92 µM

O=P(OCC(Br)CBr)(OCC(Br)CBr)OCC(Br)CBr (configuration not stated)
active: Potency [2] 69.5 µM | Potency [8] 20.3 µM and 26.8 µM | Potency [15] 16.1 µM and 16.9 µM | Potency [11] 12.5 µM and 18.5 µM | Potency [12] 2.55 µM and 7.56 µM
inactive: Potency [1] | Potency [3] | Potency [4] | Potency [5] | Potency [6] | Potency [7]

C[C@H]1[C@@H]2Cc3ccc(O)cc3[C@@]1(C)CCN2C
active: Potency [5] 15.2 µM | Potency [6] 2.14 µM | Potency [7] 191 µM | Potency [8] 33.9 µM | Potency [9] 53.8 µM
inactive: Potency [1] | Potency [2] | Potency [3] | Potency [4] | Potency [13] | Potency [15] | Potency [10] | Potency [11] | Potency [12]

N#CC(C#N)=C(C#N)C#N
active: Potency [15] 33.1 µM | Potency [10] 41.7 µM | Potency [12] 20.9 µM
inactive: Potency [1] | Potency [3] | Potency [5] | Potency [14] | Potency [6] | Potency [7] | Potency [11]

O=C([O-])c1ccccn1.O=C([O-])c1ccccn1.O=C([O-])c1ccccn1.[Cr+3]
inactive: Potency [2] | Potency [3] | Potency [4] | Potency [13] | Potency [5] | Potency [6] | Potency [7] | Potency [11]
active: Potency [8] 79.9 µM | Potency [10] 79.9 µM

C[C@H]1O[C@H](OC2[C@@H](O)[C@@H](O)C(O)[C@H](O)[C@H]2O)[C@@H](N)C[C@@H]1N=C(N)C(=O)O (some centres not stated)
inactive: Potency [1] | Potency [2] | Potency [3] | Potency [4] | Potency [13] | Potency [5] | Potency [14] | Potency [6] | Potency [7] | Potency [15] | Potency [11] | Potency [12]

O=[N+]([O-])c1cc(Cl)c(Cl)cc1Cl
inactive: Potency [1] | Potency [2] | Potency [3] | Potency [4] | Potency [13] | Potency [5] | Potency [14] | Potency [6] | Potency [7] | Potency [15] | Potency [11] | Potency [12]
active: Potency [10] 5.61 µM

NC(=O)CF
inactive: Potency [2] | Potency [3] | Potency [4] | Potency [13] | Potency [5] | Potency [14] | Potency [6] | Potency [7] | Potency [9] | Potency [15] | Potency [10] | Potency [11] | Potency [12]

O=C(NC(=O)c1cc(F)c(F)cc1Cl)Nc1cc(F)ccc1N1CCC(C(=O)O)CC1
inactive: Potency [2] | Potency [3] | Potency [4] | Potency [5] | Potency [14] | Potency [6] | Potency [7] | Potency [9] | Potency [10] | Potency [11] | Potency [12]

COc1ccc(C(O)(c2cncnc2)C2CC2)cc1 (configuration not stated)
active: Potency [9] 20 µM | Potency [15] 63.3 µM | Potency [12] 0.894 µM
inactive: Potency [1] | Potency [2] | Potency [3] | Potency [4] | Potency [13] | Potency [5] | Potency [14] | Potency [6] | Potency [7] | Potency [11]
